Measurements: PubChem BioAssay (NCI)
The panel holds about 83,000 compounds, 20% with a hit somewhere; the sample as a whole holds those more often.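 Cell lines were cultured in 96-well plates, exposed to a single compound concentration, and assessed for percent growth 48 hours later.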 The source made the active and inactive calls. Rule for the calls: active = growth percent below 10; inactive = the rest.

Assays:
Experiment in all cases: NCI-60 one-dose screen, 48 h (100 = growth as untreated, 0 = no growth, -100 = all killed)
Conditions in all cases: 10 µM unless noted
EKVX NSCLC = system: EKVX NSCLC
SN12C renal = system: SN12C renal
UO-31 renal = system: UO-31 renal
ACHN renal = system: ACHN renal
CAKI-1 renal = system: CAKI-1 renal
A498 renal = system: A498 renal
CCRF-CEM leukemia = system: CCRF-CEM leukemia
MOLT-4 leukemia = system: MOLT-4 leukemia
SR leukemia = system: SR leukemia
TK-10 renal = system: TK-10 renal

Row | Structure (SMILES) | growth (EKVX NSCLC) | growth (SN12C renal) | growth (UO-31 renal) | growth (ACHN renal) | growth (CAKI-1 renal) | growth (A498 renal) | growth (CCRF-CEM leukemia) | growth (MOLT-4 leukemia) | growth (SR leukemia) | growth (TK-10 renal)
1 | COc1cc(-c2ccc3ncnc(NC(C)c4ccccc4)c3c2)cnc1OC (stereo unspecified) | 19.5% (inactive) | 39.1% (inactive) | 19.1% (inactive) | 21% (inactive) | 16.4% (inactive) | -14.9% (active) | 56.3% (inactive) | 45.1% (inactive) | 43.7% (inactive) | –
2 | N/C(=N\c1nc2c(Cl)cc(Cl)cc2s1)C(Cl)(Cl)Cl | 13.4% (inactive) | 77.9% (inactive) | 45.8% (inactive) | -32% (active) | 5.87% (active) | -44.4% (active) | 83.7% (inactive) | 82.8% (inactive) | 85.1% (inactive) | –
3 | CCOC(=O)c1c(Nc2ccccc2)nn2c(-c3ccco3)c(C#N)cnc12 | 75.7% (inactive) | 92.9% (inactive) | 71% (inactive) | 56.5% (inactive) | 90.1% (inactive) | 45.1% (inactive) | 82.4% (inactive) | 92.2% (inactive) | – | –
4 | COc1ccc(-c2cc(C(=O)N=Nc3c(O)[nH]c4ccccc34)c3ccccc3n2)cc1OC | 91.9% (inactive) | 94.6% (inactive) | 85.2% (inactive) | 102% (inactive) | 94.9% (inactive) | 82.1% (inactive) | 100% (inactive) | 102% (inactive) | 102% (inactive) | –
5 | Cc1cc2nc3c4cc(Cl)ccc4n(CC(=S)NCCN(C)C)c3nc2cc1C | 4.02% (active) | 40.9% (inactive) | -68.1% (active) | -96.4% (active) | -92.3% (active) | – | – | -60.3% (active) | -43.8% (active) | 55.6% (inactive)
6 | COc1ccc(-n2c(SCC(=O)Nc3ccc(-c4nc5ccccc5[nH]4)cc3)nc3ccccc3c2=O)cc1 | 53.1% (inactive) | 62.3% (inactive) | 73.5% (inactive) | 54% (inactive) | 36.8% (inactive) | – | – | 25.7% (inactive) | -4.97% (active) | 107% (inactive)
7 | O=C1/C(=C/C2=Cc3ccccc3OC2)SC(=S)N1c1ccc(F)cc1 | 94.7% (inactive) | 93% (inactive) | 86.3% (inactive) | 76% (inactive) | 90.6% (inactive) | 71.6% (inactive) | 109% (inactive) | 108% (inactive) | 97.2% (inactive) | –
8 | COc1ccc(-c2nn3c(-c4ccccc4F)nnc3s2)cc1 | 70% (inactive) | 58.2% (inactive) | 65% (inactive) | 78.1% (inactive) | 50.7% (inactive) | 16.4% (inactive) | 58.5% (inactive) | 35.1% (inactive) | 15.4% (inactive) | –
9 | c1ccc(CNc2ncnc3ccc(-c4cnc5[nH]ncc5c4)cc23)cc1 | 46.6% (inactive) | 56.6% (inactive) | 35% (inactive) | 34.5% (inactive) | 36.3% (inactive) | -8.94% (active) | 73.1% (inactive) | 34.6% (inactive) | – | –
10 | COc1cc(/C=C/C(=O)c2ccc(F)cc2)ccc1Oc1nc(NCCO)nc(N2CCOCC2)n1 | 82.8% (inactive) | 84.6% (inactive) | 61.2% (inactive) | 70.9% (inactive) | 71.9% (inactive) | – | – | 6.59% (active) | -0.24% (active) | 146% (inactive)
11 | COc1ccc(C(=O)/C=C/c2ccc(OCc3ccc(C)cc3)c(OC)c2)cc1OC | 61.4% (inactive) | 75.9% (inactive) | 58.6% (inactive) | 75.8% (inactive) | 61.4% (inactive) | – | – | 29.4% (inactive) | 9.97% (active) | 117% (inactive)
12 | N#Cc1ccc(/C=N/NC(=O)c2[nH]c3ccc(Br)cc3c2-c2ccccc2)s1 | 25% (inactive) | 42.1% (inactive) | 36% (inactive) | 18.2% (inactive) | 18.3% (inactive) | – | 9.74% (active) | 4.12% (active) | 7.7% (active) | 102% (inactive)
13 | CN(C)c1ccc(/C=c2\sc3nc4ccccc4n3c2=O)cc1 | 87% (inactive) | 99.2% (inactive) | 92.2% (inactive) | 98% (inactive) | 93.3% (inactive) | 85.1% (inactive) | 13.8% (inactive) | 103% (inactive) | 99.7% (inactive) | –
14 | Clc1ccc2oc3c(NCCCN4CCOCC4)c4ccccc4nc3c2c1 | 37.9% (inactive) | 19.6% (inactive) | 24.2% (inactive) | 13.4% (inactive) | 12.8% (inactive) | -2.14% (active) | 27.6% (inactive) | 4.08% (active) | 1.91% (active) | –
15 | COc1cc(-c2nc3ccc(-c4nnc(SCC(=O)Nc5ccc(C(=O)/C=C/c6ccc(Cl)cc6)cc5)o4)cc3[nH]2)cc(OC)c1OC | 99.5% (inactive) | 90.4% (inactive) | 84% (inactive) | 96.8% (inactive) | 97.2% (inactive) | 83.2% (inactive) | 81.6% (inactive) | 79.5% (inactive) | 60.4% (inactive) | –
16 | CCOC(=O)c1c(NC(=O)c2cccc(C(F)(F)F)c2)sc2cc(O)ccc12 | 84.8% (inactive) | 89.4% (inactive) | 60.1% (inactive) | 93.4% (inactive) | 96.7% (inactive) | 77.1% (inactive) | 63.5% (inactive) | 81.6% (inactive) | 101% (inactive) | –
17 | Cc1cccc(/C=C/c2nn3c(-c4ccco4)nnc3s2)c1 | 81.3% (inactive) | 94.8% (inactive) | 83.7% (inactive) | 102% (inactive) | 91.4% (inactive) | 77.5% (inactive) | 99.4% (inactive) | 104% (inactive) | 79% (inactive) | –
18 | N#Cc1nc(-c2ccccc2)oc1S(=O)(=O)N1CCCCC1 | 76.1% (inactive) | 62.5% (inactive) | -82.2% (active) | -93.4% (active) | 17.4% (inactive) | 89.9% (inactive) | 4.27% (active) | 0.441% (active) | – | –
19 | Cc1nc(-c2cc3ccccc3oc2=O)ccc1C(=O)/C=C/c1ccc(N2CCOCC2)cc1 | 86.6% (inactive) | 83.8% (inactive) | 83.9% (inactive) | 70.9% (inactive) | 65.1% (inactive) | 75.2% (inactive) | 72.4% (inactive) | 66.1% (inactive) | 26% (inactive) | –
20 | COc1ccc(COc2ccc(/C=C3/C(=O)Nc4cc(Cl)ccc43)cc2)cc1 | 95.8% (inactive) | 94.1% (inactive) | 79.4% (inactive) | 95.7% (inactive) | 88.3% (inactive) | 83.7% (inactive) | 6.11% (active) | 108% (inactive) | 109% (inactive) | –
21 | c1ccc2c(NCCCN3CCOCC3)c3oc4ccccc4c3nc2c1 | -19.6% (active) | 3.3% (active) | -79.6% (active) | -9% (active) | -27% (active) | -86.9% (active) | 12% (inactive) | -4.43% (active) | -12.1% (active) | –
22 | COc1cc2nc(-c3ccc(C(F)(F)F)cc3)cc(OCCCNCC3CCCO3)c2cc1OC (stereo unspecified) | 61.5% (inactive) | 46.2% (inactive) | 35.9% (inactive) | 31.9% (inactive) | 8.44% (active) | 17.9% (inactive) | 28.6% (inactive) | 14.3% (inactive) | 8.68% (active) | –
23 | CN1CCc2c(sc3ncnc(N/N=C/c4ccc(Cl)c(Cl)c4)c23)C1 | 60.8% (inactive) | 81.2% (inactive) | 29.7% (inactive) | -84.7% (active) | 10.6% (inactive) | – | – | 26.6% (inactive) | -22.8% (active) | 137% (inactive)
24 | OC1CCc2c(-c3ccc4ncnc(N5CCc6cc(F)c(Cl)cc65)c4c3)cncc21 (stereo unspecified) | 27.1% (inactive) | 39.3% (inactive) | 19% (inactive) | 18.6% (inactive) | 22.5% (inactive) | -13.1% (active) | 40.3% (inactive) | 21.9% (inactive) | 47.9% (inactive) | –
25 | Cc1ccc2ccc3ccc(C)nc3c2n1.Cc1ccc2ccc3ccc(C)nc3c2n1.Oc1c(Cl)cc(Cl)c2ccc(CN3CCCCC3)nc12.[Ru] | -64.9% (active) | -64.9% (active) | -89.8% (active) | -95.6% (active) | -77.7% (active) | -88.7% (active) | -47.9% (active) | -52.7% (active) | – | –
26 | CCN1CCN(S(=O)(=O)c2oc(-c3ccc(Cl)cc3)nc2C#N)CC1 | 95.6% (inactive) | 78.7% (inactive) | 33.2% (inactive) | -86.6% (active) | 65% (inactive) | 93.2% (inactive) | 2.3% (active) | 0.374% (active) | – | –
27 | COC(=O)C(C)NS(=O)(=O)/N=C1\NC(=O)NC1=C(Cl)Cl (stereo unspecified) | 104% (inactive) | 98.7% (inactive) | 81.7% (inactive) | 98.2% (inactive) | 99% (inactive) | – | – | 100% (inactive) | 93.2% (inactive) | 140% (inactive)
28 | CC(C)(C)Nc1nc2c(OCCc3ccccc3)cccn2c1-c1ccccc1Cl | 6.5% (active) | 0.779% (active) | -14% (active) | 4.1% (active) | -6.8% (active) | -23% (active) | 1.24% (active) | -21.5% (active) | -14.6% (active) | –
